# Experimental data from PubChem BioAssay (NCATS).
# Calls of active or inactive are those of the source. Entries that show only a call come without a potency. Calls come from the whole dose curve; as a rule, active = well fitted inhibition curve with a large enough effect; inconclusive = small, poorly fitted or top-dose-only effect; inactive = flat fitted curve, though single readings scatter. Where a SMILES comes first, the peptide text is derived from it. [ ]: non-standard residue; d: D form. 2Abz = Nc1ccccc1C(=O)O
# Target: Luciferin 4-monooxygenase (Photinus pyralis) (UniProt P08659)
# Experiment: Primary firefly luciferase (FLuc) qHTS assay for identification of artifact compounds. (AID 1845220); note: nearly all actives have a fitted effect of over 60% in size
# Conditions: purified firefly luciferase, luminescence, 5 min; series mostly up to 54.1 µM
# From the text: PI: Alexander Tropsha Ph.D.
# UNC Eshelman School of Pharmacy
# University of North Carolina, Chapel Hill, North Carolina
# Hits from high-throughput screening (HTS) of chemical libraries are often false positives due to their interference with the assay detection technology. In response to this problem, we generated the largest publicly available library of chemical liabilities and developed a free webtool to predict HTS artifacts, both of which are described herein. More specifically, we generated, curated, and integrated HTS datasets for thiol reactivity, redox activity, and luciferase (firefly and nano) activity. Using these curated datasets, we developed and validated several Quantitative Structure-Interference Relationship (QSIR) models to predict nuisance behavior. […] These models were employed for virtual profiling of the National Center for Advancing Translational Science's (NCATS) in-house library, and 256 compounds for each assay were selected for the experimental validation of nuisance behavior. The BA for these external predictions ranged from 58 to 78% for compounds within the applicability domains of the models. […] The models developed in this study, along with aggregation models previously developed by our group (SCAM Detective) were implemented in "Liability Predictor," an online tool which may be used as part of chemical library design or for triaging HTS hits. Both the models and the curated datasets are publicly available at https://liability.mml.unc.edu/.
# SEQUENCE No. (e.g., 1, 2, 3, etc.); […] (e.g., Cells, Incubation, Reagent, etc.); VALUE; DESCRIPTION.
# 1; Reagent; 3 uL; Luciferase substrate mixture.
# 2; Compounds and control; 16 nL; Kalypsis pin tool (Wako USA) equipped with a 1536-well pin head.
# 4; Reagent; 1 uL; Luciferase enzyme.
# 6; Detection; Luminescence, ViewLux microplate reader.
# NOTES (numbers refer to Sequence numbers above)
# 1. 3 uL of luciferase substrate mixture containing D-luciferin and ATP (final concentrations of 10 uM and 10 uM, respectively) in assay buffer (10 mM Mg-acetate, 0.01% Tween-20, 0.05% bovine serum albumin, 50 mM Tris acetate, pH 7.6) was dispensed into all wells of a 1536-well assay plate (solid-bottom white plate; Greiner Bio One, Monroe, NC).
# 2. A Wako Pin-tool (Wako Automation, Richmond, VA) was used to transfer 16 nL of compounds (consisting of 7-plates in qHTS format, final concentration range 18.3 nM to 114 uM) or control PTC124 (final concentration range 1.22 nM to 40 uM).
# 3. 15 min. incubation at room temperature protected from light.
# 4. 1 uL of luciferase enzyme (final concentration 10 nM, Photinus pyralis luciferase) or buffer was dispensed for a final assay volume of 4 uL.
# 5. Plates were centrifuged (121xg, 15 seconds) and incubated for 5 minutes.
# 6. Samples were read for luminescence on a ViewLux CCD imager (PerkinElmer). Data were normalized to no-enzyme (0% activity) and no-inhibitor (DMSO; 100%) controls and the resulting percent inhibition data were fitted to a 4-parameter Hill equation using NCATS in-house software.
Structure (SMILES),Potency,"activity change, negative = inhibition",outcome
CC(=O)O[C@H]1C[C@@H]2[C@]3(CC[C@]4(C)[C@@H](C5(C)CCC(C(C)(C)O)O5)[C@@H](O)C[C@@]24C)C[C@@]32CC[C@H](O[C@@H]3OC[C@@H](O)[C@H](O)[C@H]3O)C(C)(C)[C@H]12 (stereo not given in full),inactive,,
CCC(C)C1NC(=O)C2CCCN2C(=O)C(C(C)C)NC(=O)c2ccccc2NC(=O)C(Cc2ccc(O)cc2)NC(=O)C(C)NC(=O)C(C(C)O)NC1=O (stereo not given) (cyclo([2Abz]VPITAY); configuration not given here),inactive,,
C[C@@H](OC(=O)/C=C/c1ccc(O)cc1)C1=C[C@]2(C=C[C@@H]3C(C(=O)O)=CO[C@@H](O[C@@H]4O[C@H](CO[C@@H]5O[C@H](CO)[C@@H](O)[C@H](O)[C@H]5O)[C@@H](O)[C@H](O)[C@H]4O)[C@@H]32)OC1=O,inactive,,
C=C1CC[C@H]2[C@@H](/C=C(\C)C(=O)[C@@]3(OC(C)=O)C[C@H](C)[C@H](OC(C)=O)[C@@H]3[C@H]1OC(C)=O)C2(C)C,inactive,,
Cc1cc(N2CCCCC2)nc2ccccc12,inactive,,
N#Cc1ccnc(N2C(=O)CC[C@H]2C(=O)N(c2cncc(F)c2)[C@H](C(=O)NC2CC(F)(F)C2)c2ccccc2Cl)c1,inactive,,
O=S(=O)(NC1CCNCC1)c1cc(S(=O)(=O)c2ccccc2)ccc1C(F)(F)F,inactive,,
COC1=CC(=O)O[C@@H](CCc2ccccc2)[C@@H]1O,inactive,,
CC1=C(C)C(=O)OC(C(C)C2C(O)CC3C4C5OC5C5(O)CC(OC6OC(CO)C(O)C(O)C6O)CC(O)C5(C)C4CCC32C)C1 (stereo not given),inactive,,
CC1=CC[C@]2(C(=O)O[C@@H]3O[C@H](CO[C@@H]4O[C@H](CO)[C@@H](O[C@@H]5O[C@@H](C)[C@H](O)[C@@H](O)[C@H]5O)[C@H](O)[C@H]4O)[C@@H](O)[C@H](O)[C@H]3O)CC[C@]3(C)C(CCC4[C@@]5(C)C[C@@H](O)[C@H](O)[C@@](C)(CO)C5CC[C@]43C)C2C1C (stereo not given in full),,0.527% [at 11.6 µM] (inactive),
CC1(O)CCC2C(C(=O)O)=COC(OC3OC(CO)C(O)C(O)C3OC(=O)/C=C/c3ccc(O)cc3)C21 (stereo not given),inactive,,
NS(=O)(=O)NCCNc1nonc1C(=Nc1ccc(F)c(Br)c1)NO,inactive,,
COc1ccc(/C=C/C(=O)O[C@@H]2[C@@H](OC(C)=O)[C@@H](OC(C)=O)[C@H](O[C@H]3[C@@H]4C=CO[C@@H](O[C@@H]5O[C@H](CO)[C@@H](O)[C@H](O)[C@H]5O)[C@@H]4[C@@]4(CO)O[C@@H]34)O[C@H]2C)cc1O,inactive,,
COc1cc2c(Nc3ccc(Cl)c(Cl)c3F)ncnc2cc1OCC1C[C@@H]2CN(C)C[C@@H]2C1 (stereo not given in full),inactive,,
COc1cc(/C=C/c2cc(O)cc(O[C@@H]3O[C@H](CO)[C@@H](O)[C@H](O)[C@H]3O)c2)ccc1O,inactive,,
CC(C)(C)NCc1cc(Nc2ccnc3cc(Cl)ccc23)c2c(c1O)CCCC2,,-4.19% [at 0.464 µM] (inactive),
CC(C)(O)CNc1nc(Nc2ccnc(C(F)(F)F)c2)nc(-c2cccc(C(F)(F)F)n2)n1,inactive,,
CC1(C)CC2C(O)C3=C(CC(C)(O)C2C1)C(=O)OC3O (stereo not given),inactive,,
CCOC(=O)c1ccnc(CNCC(=O)N(CC)CCN(C)C)c1,inactive,,
COc1cc(CCc2ccccc2)c(C(=O)O)c2c1CC(C(C)(C)O)O2 (stereo not given),inactive,,

Structure (SMILES),Potency,"activity change, negative = inhibition",outcome
O=C(NCC(=O)N1CC[C@H](NC2CCC(O)(c3ccc(-c4ncccn4)cn3)CC2)C1)c1cccc(C(F)(F)F)c1 (stereo not given in full),inactive,,
CC1(C)C(O)CCC2(C)C1C(O)C=C1COC(=O)C12O (stereo not given),inactive,,
COc1cc([C@@H]2Oc3c(OC)cc(CCCO)cc3[C@@H]2CO[C@@H]2O[C@H](CO)[C@@H](O)[C@H](O)[C@H]2O)ccc1O,inactive,,
C=CC(C)(CC/C=C(\C)CC/C=C(\C)CC(O)/C=C(\C)C(=O)O)O[C@@H]1O[C@H](CO)[C@@H](O)[C@H](O)[C@H]1O[C@@H]1O[C@H](CO)[C@@H](O)[C@H](O)[C@H]1O (stereo not given in full),inactive,,
CCOc1c2c(c(OCC)c3ccccc13)C(=O)N(c1ccc(CC(=O)NS(=O)(=O)c3ccccc3)cc1)C2,inactive,,
CC1(C)CC2C(C1)C1(C)CCC13OC3(CO)C2O (stereo not given),inactive,,
Cc1cc(C)cc(NC(=O)Cc2ccc(OC(C)(C)C(=O)O)cc2)c1,inactive,,
CO[C@@H]1CC[C@H](OC[C@]2(COC(=O)c3ccc(C)[nH]3)[C@H](OC(C)=O)CC[C@@]3(C)[C@@H]4CC=C(C)[C@@H](C5=C(O)C(=O)OC5O)[C@]4(C)CC[C@@H]32)O[C@H]1C (stereo not given in full),inactive,,
C[C@@H]1O[C@@H](O[C@H]2[C@H](OC(=O)[C@]34CCC(C)(C)C[C@H]3C3=CCC5[C@@]6(C)C[C@H](O)[C@H](O[C@@H]7O[C@H](CO[C@@H]8OC[C@H](O)[C@H](O)[C@H]8O)[C@@H](O)[C@H](O)[C@H]7O)C(C)(C)C6CC[C@@]5(C)[C@]3(C)C[C@H]4O)OC[C@@H](O)[C@@H]2O)[C@H](O)[C@H](O[C@@H]2OC[C@](O)(CO)[C@H]2O)[C@H]1O[C@@H]1OC[C@H](O)[C@H](O[C@@H]2OC[C@@H](O)[C@H](O)[C@H]2O)[C@H]1O (stereo not given in full),,,inactive [at 11.6 µM]
CC1CCC2(C(=O)OC3OC(CO)C(O)C(O)C3O)CCC3(C)C(=CCC4C5(C)CC(O)C(O)C(C)(C(=O)O)C5CCC43C)C2C1(C)O (stereo not given),inactive,,
NC(=O)c1cccc(-c2cc(O)cc(OC(=O)NC3CCCCC3)c2)c1,inactive,,
CC(C)CC(=O)n1cc(C(N)=O)c(=O)cc1C(O)c1ccccc1 (stereo not given),inactive,,
CCC(CC)n1ccc2c(C(=O)NCc3c(C)cc(C)[nH]c3=O)cc(C#N)cc21,inactive,,
CCCCS(=O)(=O)Nc1ncnc(OCCOc2ncc(Br)cn2)c1-c1ccc(Br)cc1,inactive,,
C=C1CC[C@H]2[C@@](C)(CCC[C@@]2(C)C(=O)O)[C@@H]1CCC(C)CCO (stereo not given in full),inactive,,
Cn1c(=O)c2nc(/C=C/c3cccc(Cl)c3)n(C)c2n(C)c1=O,inactive,,
C=C1CC/C=C(/CO)C(=O)C[C@@H]2[C@@H]1CC2(C)C,inactive,,
CCn1c2ccccc2c2cc(CNC)ccc21,inactive,,
CCn1cc(C2=NOC(C(=O)Nc3c(C)n(C)n(-c4ccccc4)c3=O)C2)c(C)n1 (stereo not given),inactive,,
COc1cc([C@H]2OC[C@@H]3[C@@H](c4ccc(O[C@@H]5O[C@H](CO)[C@@H](O)[C@H](O)[C@H]5O)c(OC)c4)OC[C@]23O)ccc1O,inactive,,
